The record followed here is PubChem BioAssay AID651768 (National Center for Advancing Translational Sciences (NCATS), 2012).

Screen size: about 360,000 compounds; about 1,700 (0.47%) were called active. About 2% were inconclusive and are not listed. The entries come from a sample that favours actives as a whole. Values without a mark were called inactive. Calls follow the shape of the dose curve; as a rule, active = well fitted inhibition curve with a large enough effect; inconclusive = small, poorly fitted or top-dose-only effect; inactive = no such curve, though single readings can be large or run the other way.
% is scaled to controls: 0 for no effect and ±100 for the full control effect; potency is read from the fitted curve at half-maximal effect.

Chain of Bifunctional 3'-5' exonuclease/ATP-dependent helicase WRN (Homo sapiens) (Q14191 whole entry, looked up): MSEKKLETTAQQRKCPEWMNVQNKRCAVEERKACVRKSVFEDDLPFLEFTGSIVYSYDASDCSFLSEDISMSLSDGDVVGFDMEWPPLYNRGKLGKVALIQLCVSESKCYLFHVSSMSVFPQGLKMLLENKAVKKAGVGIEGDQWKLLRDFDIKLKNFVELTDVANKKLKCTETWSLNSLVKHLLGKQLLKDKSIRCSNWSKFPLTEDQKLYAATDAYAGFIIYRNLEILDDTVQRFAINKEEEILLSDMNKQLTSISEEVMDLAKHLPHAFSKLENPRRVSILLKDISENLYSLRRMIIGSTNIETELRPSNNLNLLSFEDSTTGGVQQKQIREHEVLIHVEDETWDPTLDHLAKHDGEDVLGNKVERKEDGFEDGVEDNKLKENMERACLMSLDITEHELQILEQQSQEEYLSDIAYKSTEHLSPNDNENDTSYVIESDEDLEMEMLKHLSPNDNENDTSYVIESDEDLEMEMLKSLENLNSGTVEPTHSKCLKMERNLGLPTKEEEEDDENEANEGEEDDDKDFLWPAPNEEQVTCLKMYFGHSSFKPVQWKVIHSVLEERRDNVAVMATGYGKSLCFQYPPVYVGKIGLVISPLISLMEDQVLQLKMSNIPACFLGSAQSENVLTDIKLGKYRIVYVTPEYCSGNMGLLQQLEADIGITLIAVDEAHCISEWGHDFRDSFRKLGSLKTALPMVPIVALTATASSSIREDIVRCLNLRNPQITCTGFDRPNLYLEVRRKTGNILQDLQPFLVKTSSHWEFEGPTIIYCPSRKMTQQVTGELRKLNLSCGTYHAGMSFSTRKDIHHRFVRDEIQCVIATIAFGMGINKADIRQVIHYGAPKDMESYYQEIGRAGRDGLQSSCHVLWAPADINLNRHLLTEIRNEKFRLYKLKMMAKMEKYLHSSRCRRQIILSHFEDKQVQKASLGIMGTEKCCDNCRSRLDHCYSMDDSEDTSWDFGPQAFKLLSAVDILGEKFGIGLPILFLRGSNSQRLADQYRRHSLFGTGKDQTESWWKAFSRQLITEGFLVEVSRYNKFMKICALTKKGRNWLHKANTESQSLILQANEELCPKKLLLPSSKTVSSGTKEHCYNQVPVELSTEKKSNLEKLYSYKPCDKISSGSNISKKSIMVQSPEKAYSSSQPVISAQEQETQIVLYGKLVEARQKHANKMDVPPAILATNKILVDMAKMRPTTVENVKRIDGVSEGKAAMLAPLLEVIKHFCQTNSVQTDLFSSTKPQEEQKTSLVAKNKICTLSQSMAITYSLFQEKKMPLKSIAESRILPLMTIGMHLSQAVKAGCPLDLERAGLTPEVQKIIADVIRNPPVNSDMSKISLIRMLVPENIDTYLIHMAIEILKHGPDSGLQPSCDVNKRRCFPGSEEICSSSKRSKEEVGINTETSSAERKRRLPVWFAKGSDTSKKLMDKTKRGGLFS

This assay addresses Bifunctional 3'-5' exonuclease/ATP-dependent helicase WRN (Homo sapiens) (UniProt Q14191). The assay can be described thus: qHTS for Inhibitors of WRN Helicase. Also: nearly all actives have a fitted effect of over 55% in size. The conditions noted are these: WRN helicase unwinding, fluorescent forked duplex, kinetic; series mostly up to 114 µM; activity change, negative = inhibition: at the top concentration. The gist of the method: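 WRN at 20 nM final was preincubated with compound for 15 min at room temperature; reaction started with 100 nM forked duplex oligonucleotide carrying fluorophore and quencher plus 2 mM ATP (final). Unwinding followed kinetically by red fluorescence (ex 525/em 598 nm).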
(In qHTS, concentration-response curves come from the screen itself.)
Regarding `O=C(Nc1nnc(SCc2ccccc2Cl)s1)c1cccc([N+](=O)[O-])c1`, the “activity change, negative = inhibition” value is -22%.
For `Cc1cc(C)c2c(=O)[nH]c(SCC(=O)Nc3ccc(Br)cc3)nc2n1`, the “activity change, negative = inhibition” value is -11.3%.
The same measure, in the same setting: the same measure for `O=C1Nc2ccccc2NC(c2ccc3c(c2)OCO3)=C1N(Cc1ccc(F)cc1)C(=O)c1ccco1`: -3.23%.
Consider `C/C=C(/C)C(=O)Nc1cccc(C2=NOC3(C2)C[C@@H](C(N)=O)N(C(=O)C2(C)CC2)C3)c1` (stereo not given in full), for which the “activity change, negative = inhibition” value was -2.56%.
Same read-out and setting: the same measure for `COc1ccc(S(=O)(=O)N2CCC(C(=O)OCC(=O)c3ccccc3)CC2)cc1[N+](=O)[O-]`: 5.06%; for `CCOc1ccc(CCN2C(=O)C(=O)N([C@@H](CC(C)C)CN3CCC[C@H]3CN3C(=O)C(=O)NC[C@@H]3Cc3ccccc3)C[C@@H]2CC(C)C)cc1`: -0.85%.
Consider `CC(C)OC(=O)c1ccc(NCc2cc(O)ccc2O)cc1Cl`, for which the “activity change, negative = inhibition” value was -17%.
`Cc1c(CCC(=O)O)c(=O)oc2c(C)c(OCc3ccccc3Cl)ccc12`: the activity change, negative = inhibition is -22.9% [at 11.6 µM].
As for `COc1cccc(/C=N/NC(=O)c2[nH]nc3c2CCc2ccccc2-3)c1O`, the Potency is 25.1 µM (active).
As for `NCCN1CCN2C(=O)CN(C(=O)c3ccccc3)CC12` (stereo not given), the “activity change, negative = inhibition” value is -9.08%.
Regarding `COc1ccc(C)cc1NC(=O)CN(C)S(=O)(=O)c1ccc2c(c1)n(C)c(=O)c(=O)n2C`, the “activity change, negative = inhibition” value is 6.64%.
The same measure, in the same setting: the same measure for `C[C@H]1CN([C@@H](C)CO)C(=O)c2cc(-c3ccccc3F)cnc2O[C@H]1CN(C)C(=O)C1CCOCC1`: 2.75%.
For the compound `O=C(COc1ccccc1Cl)Nn1cnnc1`, the “activity change, negative = inhibition” value is 1.03%.
Regarding `COCCN(Cc1cc2cc3c(cc2nc1Cl)OCO3)C(=O)c1cccc(C)c1`, the “activity change, negative = inhibition” value was 6.25%.
Same read-out and setting: in the case of `CC1CCCN(C(=O)c2ccc3c(c2)C(=O)N(CCC2=CCCCC2)C3=O)C1` (stereo not given) it was 0.2%.
In the case of `CCC1(c2ccccc2)NC(=O)N(CC(=O)c2ccc3c(c2)OCO3)C1=O` (stereo not given), the “activity change, negative = inhibition” value was -8.83%.
The same measure, in the same setting: the same measure for `COc1ccccc1NS(=O)(=O)c1ccc(C(=O)N2CCN(c3ccccc3O)CC2)cc1`: 1.94%; for `O=C(NC1CCCCC1)C(c1cc2ccccc2o1)n1c(=O)c(-c2ccco2)nc2ccccc21` (stereo not given): -13.1%; for `COc1ccc(CCNC2=C(Cl)C(=O)N(Cc3ccccc3)C2=O)cc1OC`: -14.6%.
Still for that read-out and setting: the same measure for `CN(C)c1ccc(CSc2ccccc2)cc1`: -2.78%.
The same measure, in the same setting: in the case of `COc1ccc([C@H]2CC(=O)C[C@@H](CCn3cc(CC4CCCC4)nn3)O2)cc1` it was 1.6%.
Consider `N#Cc1c(-c2cccs2)nc(SCC(=O)c2ccc(Br)cc2)[nH]c1=O`, for which the Potency is 50.1 µM (active).
On to `COc1ccc(NC(=O)COc2ccc(C(=O)OCC(=O)N(C)C3CCS(=O)(=O)C3)cc2OC)cc1` (stereo not given), for which the “activity change, negative = inhibition” value is -1.43%.
On the same count and under the same terms, the same measure for `COc1cccc(-c2nnc(NC(=O)c3ccc(S(=O)(=O)N(CC(C)C)CC(C)C)cc3)o2)c1`: -8.88% [at 57.1 µM].
As for `COC(=O)c1ccc(NCc2cc(O)ccc2O)cc1`, the Potency was 79.4 µM (active).
For `Cc1cc2nc3n(c2cc1C)CC1CC(C(=O)NCCC(C)C)N(C)C31` (stereo not given), the “activity change, negative = inhibition” value is 8.32%.
As to `C#CCOCCOCCOCCNc1nc(N2CCN(C(=O)CCCCCCCCCCNC(=O)[C@H]([C@@H](C)CC)n3cc(CCCCN=C(N)N)nn3)CC2)nc(N2CCN(C(=O)CCCCCCCCCCNC(=O)[C@H](CO)n3cc(CCCSC)nn3)CC2)n1`, the Potency is 25.1 µM (active).
For the compound `Cc1c(CC(=O)N2CCN(C(=O)C3COc4ccccc4O3)CC2)c(=O)oc2c(O)c(O)ccc12` (stereo not given), the Potency was 10 µM (active).
As for `Cc1[nH]c2ccccc2c1C(=O)c1cc([C@H](NC(=O)OC(C)(C)C)C(C)C)sc1N`, the “activity change, negative = inhibition” value is -13.8%.
As for `CCC1(c2ccccc2)NC(=O)N(CC(=O)Nc2ccccc2C(=O)NC2CCCC2)C1=O` (stereo not given), the “activity change, negative = inhibition” value was -7.05%.
Still for that read-out and setting: the same measure for `CN(Cc1c(F)cccc1Cl)S(=O)(=O)c1cccs1`: -5.6%; for `O=C(Nc1ccccc1Cl)c1ccccc1S(=O)(=O)c1ccccc1[N+](=O)[O-]`: -2.06%; for `COc1cccc(CNC(=O)[C@@H]2CCCN2C(=O)[C@@H]2CCCN2C(=O)c2ccccc2)c1`: -0.0408%.
In the case of `COc1c(O)cc2oc(-c3ccc(O)c(O)c3)cc(=O)c2c1O`, the Potency was 25.1 µM (active).
`Cc1sc2nc(CSCC(=O)Nc3c(Cl)cccc3Cl)[nH]c(=O)c2c1C`: the “activity change, negative = inhibition” value was -17.4% [at 57.1 µM].
Same read-out and setting: in the case of `S=c1[nH]nc(-c2ccco2)n1/N=C/c1ccc(Br)s1` it was -15.2%; in that of `Cc1ccc(S(=O)(=O)NCCC(=O)NNC(=O)C2COc3ccccc3O2)cc1` (stereo not given), 1.81%; in that of `O=C(COC(=O)CCCN1C(=O)c2cccc3cccc(c23)C1=O)NC1CCS(=O)(=O)C1` (stereo not given), 7.47%.
Regarding `CN(C)c1nc(Nc2ccc(Cl)c(Cl)c2)nc(N(C)C)n1`, the Potency is 79.4 µM (active).
As to `CC(=O)c1ccc(NC(=O)C(C)N(C)CC(=O)Nc2ccccc2Cl)cc1` (stereo not given), the “activity change, negative = inhibition” value is -0.858%.
As to `O=C(CC[C@H]1O[C@@H](n2ccc(=O)[nH]c2=O)[C@H](O)[C@@H]1O)N[C@H](Cc1ccccc1)C(=O)NCCCN1CCCC1=O`, the “activity change, negative = inhibition” value is -15%.
The same measure, in the same setting: in the case of `O=C(CN1C(=O)c2cccc3cccc(c23)C1=O)N1CCCCC1` it was 7.87%; in that of `CCCCC(NS(=O)(=O)c1ccc(C)cc1)C(=O)Oc1ccc2c3c(c(=O)oc2c1)CCC3` (stereo not given), 3.21%.
Take `COC(=O)c1ccc(COc2ccc(/C=C/C(=O)c3ccc(OC)c(CSCC(=O)O)c3)cc2OC)cc1`: the Potency is 44.7 µM (active).
On to `CCOc1ncccc1C(=O)NNC(=O)c1cccc(S(=O)(=O)Nc2ccccc2OC)c1`, for which the “activity change, negative = inhibition” value was -11.4%.
